Data as given in PubChem BioAssay (NCI).
The panel holds about 79,000 compounds, 15% with a hit somewhere; the sample as a whole holds those more often. Cut-off read from the data, not from the text of the source: active = growth inhibition above about 70%; inactive = the rest.

Assays:
[1] = NCI Yeast Anticancer Drug Screen. Data for the rad50 strain (AID 155);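 note: 0% = growth of vehicle-only cultures of the same strain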; details: S. cerevisiae rad50 strain growth inhibition; at 50.0 µM; active compounds read high
Outline: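 Inhibition values express reduced yeast growth in compound-treated cultures relative to vehicle-treated controls.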

[2] = NCI Yeast Anticancer Drug Screen. Data for the mec2-1 strain (AID 157); details: S. cerevisiae mec2-1 strain, at 50.0 µM, active compounds read high
Outline: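 Compounds were applied to mec2-1 yeast cells. Their growth was then compared with that of vehicle-treated cultures to give growth inhibition.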

[3] = NCI Yeast Anticancer Drug Screen. Data for the sgs1 mgt1 strain (AID 161);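 note: 0% = growth of cultures given vehicle only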; details: S. cerevisiae sgs1 mgt1 strain, at 50.0 µM, active compounds read high
Outline: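 Growth of a repair-deficient yeast mutant was monitored after compound treatment and expressed as inhibition relative to vehicle-treated cultures.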

[4] = NCI Yeast Anticancer Drug Screen. Data for the cln2 rad14 strain (AID 165);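 note: 0% = growth equal to vehicle treated cultures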; details: S. cerevisiae cln2 rad14 strain, at 50.0 µM, active compounds read high
Outline: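 Strain: cln2 rad14 yeast, altered in cell cycle control and DNA damage repair. Read-out: growth inhibition vs vehicle.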

[5] = NCI Yeast Anticancer Drug Screen. Data for the bub3 strain (AID 167); details: S. cerevisiae bub3 mutant strain, at 50.0 µM, active compounds read high
Outline: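 Steps: expose the mutant yeast strain to compound; grow alongside vehicle-treated cultures; measure growth; express inhibition against the vehicle cultures.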

[6] = NCI Yeast Anticancer Drug Screen. Data for the mlh1 rad18 strain (AID 175); details: S. cerevisiae mlh1 rad18 strain growth inhibition; at 50.0 µM; active compounds read high
Outline: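 A repair-deficient yeast strain is exposed to test compound, and growth is scored relative to vehicle-treated controls.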

Measured: growth inhibition

Nc1nc(-c2ccccc2)nc(-c2ccccc2)n1
inactive: [1] -2.95% | [2] -7.05% | [3] -8.4% | [4] -14.2% | [5] -21.7% | [6] -16.4%

BrCCCCCCCCCBr
inactive: [1] 9.75% | [2] -3.35% | [3] 1.05% | [4] 12.9% | [5] -16.6% | [6] 29.1%

CCc1ccc(C(=O)CN2CCCc3ccccc32)cc1
inactive: [1] -13.4% | [2] 0.7% | [3] -6.55% | [4] -17.2% | [5] 1.95% | [6] -13.8%

CCN(CC)CCCn1c(-c2ccccc2)ccc1-c1ccccc1
inactive: [1] 10.1% | [2] -6% | [3] 8.1% | [4] -16.4% | [5] 21.4% | [6] 18.4%

CCOC(=O)c1nc2ccc(C(F)(F)F)cc2nc1Nc1cc(OC)c(OC)c(OC)c1
inactive: [1] -33.4% | [2] -17.4% | [3] -30.8% | [4] 2.85% | [5] -13.6% | [6] -11.1%

[O-]/[N+](=C\c1ccccc1)[C@H](COCc1ccccc1)c1ccccc1
inactive: [1] -21.8% | [2] -17.1% | [3] -23.8% | [4] -13.5% | [5] -2.75% | [6] -5.5%

C[P+](C)(C)c1ccccc1
inactive: [1] -16.6% | [2] 4% | [3] 4.95% | [4] -22.2% | [5] 3.15% | [6] -3.7%

CC1C(=O)OC2C1CCC1(C)C=CC(=O)C(C)C21 (stereo unspecified)
inactive: [1] 10.7% | [2] 4.95% | [3] 1.15% | [4] -23.2% | [5] 1.85% | [6] 14.8%

CC(=O)NCC1OCC2OC(C)(C)OC12 (stereo unspecified)
inactive: [1] 3.35% | [2] -5% | [3] -11.7% | [4] -73.8% | [5] -12.1% | [6] -8.8%

CCNc1nc(C)nc2c1cnn2-c1ccc(C)cc1
inactive: [1] 6.25% | [2] -3.4% | [3] 25.3% | [4] -27.5% | [5] -21.8% | [6] 7.25%

COc1cc2c[n+]3ccc4ccccc4c3c(N)c2cc1OC
inactive: [1] 16% | [2] -8.2% | [3] -10.6% | [4] 15.8% | [5] 5.9% | [6] -4.85%

CC1(C)CS(=O)(=O)C(=O)N1CCC(=O)O
inactive: [1] 9.8% | [2] 15.4% | [3] 7.8% | [4] 3.85% | [5] 6.45% | [6] 24.9%

CCCC(=O)OC(C)CC(C)C (stereo unspecified)
inactive: [1] 6% | [2] -13.7% | [3] -12.2% | [4] -10.8% | [5] 2.2% | [6] 1.95%

O=c1c2cccnc2ncn1CCN1CCCC1
inactive: [1] 5.25% | [2] -11.6% | [3] -3.5% | [4] 8.4% | [5] -1.8% | [6] 21.1%

COc1cc2nccnc2cc1OC
inactive: [1] 10.1% | [2] 7.05% | [3] 3.35% | [4] -7.45% | [5] 6.55% | [6] 21.2%

CN(CC(C)(C)C(O)c1ccccc1)C(=O)c1ccccc1 (stereo unspecified)
inactive: [1] 0.95% | [2] -5.7% | [3] 12.7% | [4] 20.7% | [5] 8.2% | [6] 12.6%

C=CNC(=S)n1nc(-c2ccccc2NC(=O)C(F)(F)F)c(=O)n(C(=S)NC=C)c1=S
inactive: [1] 31.4% | [2] 38.5% | [3] 30.4% | [4] -0.55% | [5] -9.1% | [6] 24.9%

Nc1c(S(=O)(=O)O)cc(Nc2cccc(S(N)(=O)=O)c2)c2c1C(=O)c1ccccc1C2=O
inactive: [1] 5.05% | [2] 1.1% | [3] -42.4% | [4] -7.65% | [5] -17.1% | [6] 24.6%

CC[C@@]1(C)CCC2c3ccc(O)cc3CC[C@H]2C1C (stereo partly specified)
inactive: [1] -2.1% | [2] -9.1% | [3] 21.4% | [4] 42.6% | [5] -8.75% | [6] -6.6%

C/[N+]([O-])=C/c1ncc([N+](=O)[O-])n1CCO
inactive: [1] 4.05% | [2] 5.9% | [3] 7.95% | [4] 25.1% | [5] -3.5% | [6] 25.6%

CC(=O)Nc1ncn(C)c1S(N)(=O)=O
inactive: [1] -4.3% | [2] -19.1% | [3] -1.45% | [4] -16.3% | [5] -7.9% | [6] 15.5%
